# Screen size: about 330,000 compounds; about 5,800 (1.8%) were called active. Only a selection was taken, and actives are over-represented in it overall. A number with no mark means an inactive call. Cut-off read from the data, not from the text of the source: active = inhibition mostly above about 38% (no sharp cut-off); inactive = mostly below about 40%.
# Target: Orexin/Hypocretin receptor type 1 (Homo sapiens) (UniProt O43613)
# Test: blocks the human orexin 1 receptor (AID 485270);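 note: 0% = agonist challenge alone and 100% = reference antagonist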
# Settings: OX1R-expressing cells, FRET antagonist read-out; at 6.6 µM; active compounds read high
# Orexin/Hypocretin receptor type 1 (Homo sapiens), sequence (O43613 whole entry, looked up): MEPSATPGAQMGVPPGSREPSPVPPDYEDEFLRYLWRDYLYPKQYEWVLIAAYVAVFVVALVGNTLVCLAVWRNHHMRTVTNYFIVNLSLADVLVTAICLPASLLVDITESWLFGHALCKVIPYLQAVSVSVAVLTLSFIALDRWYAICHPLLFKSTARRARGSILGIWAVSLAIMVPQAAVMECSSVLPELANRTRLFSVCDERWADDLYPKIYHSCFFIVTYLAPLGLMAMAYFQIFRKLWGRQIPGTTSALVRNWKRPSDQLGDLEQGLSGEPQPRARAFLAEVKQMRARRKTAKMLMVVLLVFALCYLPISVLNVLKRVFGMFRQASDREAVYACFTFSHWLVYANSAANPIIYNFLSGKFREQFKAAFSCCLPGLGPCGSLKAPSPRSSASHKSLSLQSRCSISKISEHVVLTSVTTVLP
row,Compound,inhibition
1,Cn1cncc1C#Cc1c(-c2ccsc2)sc2ccccc12,10.4%
2,COc1ccc(-n2c(C)cc(C(=O)COC(=O)c3cc(OC)c(OC)cc3NC(=O)c3cccs3)c2C)cc1,1.91%
3,Oc1c(Cl)cc(Cl)c(Cl)c1Cc1c(O)c(Cl)cc(Cl)c1Cl,60.5% (active)
4,COc1cc(Cl)ccc1OCc1cc(C(=O)N2CC[C@@H]3CCCC[C@H]3C2)no1,-0.82%
5,NS(=O)(=O)c1ccc(CCNC(=O)CNC(=O)Cc2ccccc2)cc1,1.42%
6,CN(CC(=O)Nc1ccc(C(N)=O)cc1)S(=O)(=O)c1ccc2c(c1)OCCO2,6.44%
7,Cc1ccc(-n2[nH]c(C)c(/C=N/N3C(=O)c4cccc5cccc(c45)C3=O)c2=O)cc1,67% (active)
8,CCN(CC)C(=O)[C@H]1C[C@H](CC(=O)NCC23CC4CC(CC(C4)C2)C3)C(=O)N2CCc3c([nH]c4cc(CCC(=O)N(C)C)ccc34)[C@]12C,5.23%
9,CC(=O)Nc1ccc(S(=O)(=O)NCCC(=O)N2CCN(c3ccccc3Cl)CC2)cc1,13.1%
10,Cc1csc(=O)n1CC(=O)Nc1ccc(S(C)(=O)=O)cc1,7.39%
11,Cc1ccc(Nc2nc(CSc3nnnn3-c3ccccc3)cc(=O)[nH]2)cc1,81.8% (active)
12,O=C(Cn1cnc2ccccc2c1=O)NNC(=O)c1ccccc1F,6.41%
13,Cc1n[nH]c(=O)c2c(NC(=O)CSc3cc(Cl)ccc3Cl)oc(C)c12,15.7%
14,O=C1c2ccccc2C(=O)c2c1cccc2N1CCN(Cc2ccccc2)CC1,14.2%
15,CC1CCCCC1NC(=O)C1CCCN1S(=O)(=O)c1cccc2nsnc12 (centres undefined),73.9% (active)
16,COC(=O)[C@]1(C)N[C@H](CN(C)C(=O)c2ccc(C(C)(C)C)cc2)[C@@H]2C(=O)N(C)C(=O)[C@@H]21,6.6%
17,C/C(=N\NC(=O)c1ccc2ccccc2c1)c1cccnc1,7.2%
18,O=C(Nc1ncc([N+](=O)[O-])s1)C1COc2ccccc2O1 (centres undefined),57.4% (active)
19,CCN(C[C@H]1N[C@@](CC)(C(=O)OC)[C@H]2C(=O)N(C)C(=O)[C@@H]12)C(=O)Nc1ccc(F)cc1,-4.34%
20,COCC(=O)N=Nc1c(O)[nH]c2ccccc12,68.8% (active)
21,CC(C)CC1(C)NC(=O)N(CC(=O)Nc2ccc3c(c2)OCCO3)C1=O (centres undefined),5.05%
22,Oc1ccc(N=Cc2c(O)ccc3ccccc23)cc1,54.4% (active)
23,N#CCCN(C(=O)COC(=O)c1ccc2c(c1)OCCO2)c1ccccc1,11%

row,Compound,inhibition
1,Cc1cccc(NC(=O)NC(=S)NC(=O)c2ccccc2)c1,39.1%
2,CCNC(=O)N(CC)C[C@H]1N[C@@](CC)(C(=O)OC)[C@H]2C(=O)N(Cc3ccccc3)C(=O)[C@@H]12,-4.57%
3,CC(C)COc1ccc(C(=O)NNC(=O)CCC(=O)c2cccs2)cc1,2.01%
4,O=C(CCCCCN1C(=O)c2cccc3cccc(c23)C1=O)NCc1ccco1,9.93%
5,Cc1cccc(C)c1NC(=O)CCS(=O)(=O)c1cccc2nsnc12,70.3% (active)
6,CN(CC(=O)NCCc1ccc(S(N)(=O)=O)cc1)CC(=O)Nc1ccc(F)c(F)c1F,-2.07%
7,O=C(CCC(=O)c1cccs1)Nc1nc2ccccc2s1,6.48%
8,C[C@]12CC[C@H](O)CC1=CCC1C2CC[C@@]2(C)C1CC[C@@H]2NC(=O)CCC(=O)O (some centres undefined),4.74%
9,CC(C)NC(=O)Nc1cccc2c1O[C@H](CN(C)S(=O)(=O)c1cccs1)[C@@H](C)CN([C@H](C)CO)C2=O,-2.12%
10,Cc1ccc(NC(=O)COC(=O)C2CC2)cc1S(=O)(=O)N1CCOCC1,4.49%
11,COc1ccc(OC)c(NC(=O)CN(C)CCOc2ccc(Br)cc2)c1,38.8% (active)
12,CN(CC(=O)Nc1ccc(OC(F)F)cc1)S(=O)(=O)/C=C/c1ccccc1,6.62%
13,COc1ccc(OC)c2sc(NC(=O)C3COc4ccccc4O3)nc12 (centres undefined),14.5%
14,Cc1cc(NC(=O)COC(=O)/C=C/c2ccc(C)o2)no1,1.38%
15,COc1cc(/C=C/C(=O)OCC(=O)NCCCc2ccccc2)ccc1O,5.75%
16,COc1cnn(-c2ccc([N+](=O)[O-])cc2)c(=O)c1Cl,49.7% (active)
17,CC1CCN(S(=O)(=O)c2ccc(NC(=O)C3CC(=O)N(c4ccccc4)C3)cc2)CC1 (centres undefined),25.5%
18,COc1cccc(CC(=O)OCC(=O)NCc2ccc3c(c2)OCO3)c1,4.94%
19,Cc1cc(N2CCCC2)ccc1NC(=O)COc1ccc(Cl)cc1,8.39%
20,CNC(=O)CN1C(=O)NC(c2ccccc2)(c2ccccc2)C1=O,27%
21,O=C(CSc1nnc(-c2ccncc2)o1)Nc1cccc(Cl)c1,4.25%
22,CC1CCCN(C(=O)CN2C(=O)c3ccccc3S2(=O)=O)C1 (centres undefined),1.18%
23,COc1ccccc1OCCNCC(O)COc1cccc2[nH]c3ccccc3c12 (centres undefined),59.7% (active)

row,Compound,inhibition
1,O=C(COC(=O)c1ccncc1)Nc1ccc2c(c1)OCO2,9.22%
2,COc1ccc(CC(=O)N[C@@H](CCSC)c2nc3ccccc3[nH]2)cc1,33.1%
3,Cc1c(/C=N\NC(=O)c2cc3ccccc3o2)c2ccccc2n1C,89.7% (active)
4,O=C(NCc1cccnc1)c1cc(S(=O)(=O)N2CCOCC2)c(Cl)cc1Cl,2.88%
5,Cc1ccc(S(=O)(=O)Nc2ccc(F)c(S(=O)(=O)N3CCOCC3)c2)cc1,21.7%
6,COC(=O)[C@]1(Cc2ccccc2)N[C@H](CN(C)S(=O)(=O)c2ccc(F)cc2)[C@@H]2C(=O)N(Cc3ccccc3)C(=O)[C@@H]21,15.4%
7,COc1ccccc1/C=N/Nc1nc(C)c(C(C)=O)s1,13.4%
8,N/C(=N\OC(=O)c1ccc([N+](=O)[O-])cc1)c1ccccn1,53.4%
9,COc1ccc(C(=O)NCCc2ccc(S(N)(=O)=O)cc2)cc1OC,17.6%
10,O=C1CC2(CCCC2)C(=O)N1CN1CCN(S(=O)(=O)c2ccc(F)cc2F)CC1,6.49%
11,CSCCC(NC(=O)c1cc([N+](=O)[O-])cc([N+](=O)[O-])c1)c1nc2ccccc2[nH]1 (centres undefined),82% (active)
12,COc1cc(OC)c2c(-c3cccc(-c4cccc(N)c4)c3)cc(=O)oc2c1,7.11%
13,CS(=O)(=O)N(CC(=O)N1CCN(c2cccc(Cl)c2)CC1)c1ccccc1,-2.69%
14,O=C(Nc1ccccc1)N1CCN(C(=O)Nc2ccccc2)CC1,7.94%
15,CN1CCN(C(=O)c2ccc(-c3ccc(Br)cc3)o2)CC1,8.86%
16,COC(=O)N/N=C/c1c[n+]([O-])c2ccccc2[n+]1[O-],101% (active)
17,CN1CCN(CC(=O)Nc2cccc([N+](=O)[O-])c2)CC1,28%
18,C=CCC[C@@H](Cc1ccc(F)cc1)C(=O)O[C@H](CNC(=O)[C@H](CC=C)CC(=O)N(CCO)Cc1ccccc1)c1ccccc1,13.9%
19,COc1ccc(S(=O)(=O)NC(C)c2ccccc2)cc1C(=O)N1CCCCC1 (centres undefined),78.9% (active)
20,CC[C@]1(C(=O)OC)[C@H]2C(=O)N(Cc3ccccc3)C(=O)[C@H]2[C@H]2CN=C(SCc3ccc(Cl)cc3)N21,4.24%
21,O=C(NNC(=O)c1ccc(Cl)nc1)c1ccc(Br)cc1,8.95%
22,COc1ccccc1NC(=O)COC(=O)CNC(=O)C1CCCCC1,5.3%
23,O=C(COC(=O)C1CCCO1)Nc1nc(-c2ccc(F)cc2)cs1 (centres undefined),5.35%

row,Compound,inhibition
1,CC(NS(=O)(=O)c1ccc(OCC(=O)N2CCCC2)cc1)c1ccccc1 (centres undefined),2.37%
2,CC[C@@]1(C(=O)OC)N[C@H](CN(C)C(C)=O)[C@@H]2C(=O)N(C)C(=O)[C@@H]21,1.97%
3,CCc1ccc(C2C(C#N)=C(N)Oc3n[nH]c(CC(=O)OC)c32)cc1 (centres undefined),1.71%
4,CC(C)(C)OC(=O)C[C@@H]1C/C=C\C[C@@H](CC(=O)N[C@H](CO)Cc2ccccc2)C(=O)NC[C@@H](c2ccccc2)OC1=O,8.95%
5,CC1CC(=NNC(=O)C2COc3ccccc3O2)CC(C)(C)C1 (centres undefined),5.91%
6,O=C1N=C(N2CCCC2)S/C1=C\c1cccc(Br)c1,35.7%
7,O=C(N/N=C/c1ccc2c(c1)OCO2)C(=O)N1CCCC1,15%
8,COc1cccc(CC2(CO)CCCN(Cc3nc(-c4cccs4)oc3C)C2)c1 (centres undefined),45% (active)
9,Cc1cccc(C(=O)OCC(=O)NC(C)C2CC3CCC2C3)c1O (centres undefined),17.1%
10,CC(=O)c1cccc(OCC(=O)OCC(=O)Nc2cc(S(=O)(=O)N3CCCCC3)ccc2C)c1,9.5%
11,O=C(N/N=C/c1c(Cl)[nH]c2ccccc12)c1sc2ccccc2c1Cl,100% (active)
12,CCN(CC(=O)NCc1ccc(F)cc1)S(=O)(=O)c1ccc(Cl)s1,6.16%
13,COc1ccc(-c2noc(-c3cccc(OC)c3OC)n2)cc1OC,45.8% (active)
14,COc1ccccc1N(CC(=O)Nc1ccc(C)cc1Cl)S(=O)(=O)c1cccs1,9.45%
15,CCN(C(=O)CSc1ncnc2sccc12)c1c(N)n(Cc2ccccc2)c(=O)[nH]c1=O,42.3% (active)
16,O=C(N/N=C/c1cc(Br)c(O)c([N+](=O)[O-])c1)C(O)(c1ccccc1)c1ccccc1,28.3%
17,CCC(=O)N(Cc1cc2cc(OC)ccc2[nH]c1=O)c1ccccc1C,4.09%
18,CN(CCC1CCOCC1)Cc1cn[nH]c1-c1ccc(-c2ccccc2)cc1,7.23%
19,O=C(Nc1ccccc1C(=O)Nc1ccncc1)c1ccc([N+](=O)[O-])cc1,16.2%
20,Cc1ccc(NC(=O)Cn2cnc3c(OCc4ccccc4)ncnc32)cc1C,6.27%

# From PubChem BioAssay AID485270 (The Scripps Research Institute Molecular Screening Center, 2010)
